DT40 TDP1 CPT: qHTS for Inhibitors of human tyrosyl-DNA phosphodiesterase 1 (TDP1): qHTS in cells in presence of CPT | chicken DT40 Tdp1-/-;hTDP1 cells + 20 nM CPT, ATP luminescence, 48 h | Potency, µM (titrated, usually from 46.2 µM), without a hit: at the highest dose activity change, negative = growth inhibition, usual class: inhibitors | 420,000 compounds, 12% hits | AID 686979, 2013; further: on the % scale 0 is the no-effect control and ±100 the full control effect; nearly all actives have a fitted effect of over 55% in size
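Cell growth measured by CellTiter-Glo luminescence after a minimum 48 h, 37 C compound exposure with 20 nM CPT in Tdp1-knockout DT40 cells stably expressing hTDP1, seeded 400/well; qHTS titration format.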
VDR inhibitor: Inhibitors of the vitamin D receptor (VDR): qHTS; Vitamin D3 receptor (Homo sapiens), P11473; VDR-SRC2-3 peptide fluorescence polarization, 2 h; Potency, µM, for inactives: max response, negative = inhibition, most hits filed as inhibitors; 400,000 compounds, 0.93% hits; further: on the % scale 0 is the no-effect control and ±100 the full control effect
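Fluorescence polarization assay of small-molecule disruption of VDR binding to coregulator peptide SRC2-3. Compounds and controls pin-transferred, then read after 2 h incubation at ambient room temperature.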
TDP1 block: qHTS Assay for Inhibitors of Tyrosyl-DNA Phosphodiesterase (TDP1); Potency, µM (top dose mostly 130 µM), without a hit: at the highest dose activity change, negative = inhibition, most hits filed as inhibitors; Tyrosyl-DNA phosphodiesterase 1 (Homo sapiens), Q9NUW8; recombinant TDP1, AlphaScreen DNA substrate cleavage; AID 485290, 2010; 350,000 compounds, 0.28% hits; further: on the % scale 0 is the no-effect control and ±100 the full control effect; nearly all actives have a fitted effect of over 40% in size
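Here, a 5' biotin and 3' phosphotyrosine-FITC DNA oligonucleotide reports Tdp1 activity: intact substrate bridges AlphaScreen beads, while cleavage leaves a 3' phosphate and drops signal. All incubations at room temperature.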
PLK1 PBD inh: qHTS for Inhibitors of PLK1-PDB (polo-like kinase 1 - polo-box domain): Primary Screen; Serine/threonine-protein kinase PLK1 (Homo sapiens), P53350; AID 720504, 2013; 360,000 compounds, 2.8% hits; Potency, µM, for the others: max response, negative = inhibition, usual class: inhibitors; Plk1 PBD binding of FITC phosphopeptide, fluorescence polarization; further: series mostly up to about 57 µM; on the % scale 0 is the no-effect control and ±100 the full control effect; nearly all actives have a fitted effect of over 65% in size
TDP1 cell noCPT: qHTS for Inhibitors of human tyrosyl-DNA phosphodiesterase 1 (TDP1): qHTS in cells in absence of CPT; Potency, µM (doses to about 46.2 µM), for inactives: top-dose activity change, negative = growth inhibition, hits mostly inhibitors; AID 686978, 2013; 420,000 compounds, 15% hits; DT40 Tdp1-/- hTDP1 cells, no CPT, ATP luminescence, 48 h; further: on the % scale 0 is the no-effect control and ±100 the full control effect; nearly all actives have a fitted effect of over 55% in size
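Growth kinetics read by CellTiter-Glo luminescence after ≥48 hr at 37 °C. Cells: DT40 Tdp1-/- stably carrying human TDP1, 400 per well, compound exposure in the absence of CPT (DMSO vehicle).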
KAT2A inh: qHTS Assay for Inhibitors of GCN5L2 | Histone acetyltransferase KAT2A (Homo sapiens), Q92830 | GCN5L2 HAT assay, ThioGlo1 CoA-SH fluorescence | Potency, µM (series often up to 58.9 µM), without a hit: at the top dose activity change, negative = inhibition, hits mostly inhibitors | 390,000 compounds, 0.21% hits | AID 504327, 2011; further: on the % scale 0 is the no-effect control and ±100 the full control effect
Target sequence (Q92830 whole entry, looked up): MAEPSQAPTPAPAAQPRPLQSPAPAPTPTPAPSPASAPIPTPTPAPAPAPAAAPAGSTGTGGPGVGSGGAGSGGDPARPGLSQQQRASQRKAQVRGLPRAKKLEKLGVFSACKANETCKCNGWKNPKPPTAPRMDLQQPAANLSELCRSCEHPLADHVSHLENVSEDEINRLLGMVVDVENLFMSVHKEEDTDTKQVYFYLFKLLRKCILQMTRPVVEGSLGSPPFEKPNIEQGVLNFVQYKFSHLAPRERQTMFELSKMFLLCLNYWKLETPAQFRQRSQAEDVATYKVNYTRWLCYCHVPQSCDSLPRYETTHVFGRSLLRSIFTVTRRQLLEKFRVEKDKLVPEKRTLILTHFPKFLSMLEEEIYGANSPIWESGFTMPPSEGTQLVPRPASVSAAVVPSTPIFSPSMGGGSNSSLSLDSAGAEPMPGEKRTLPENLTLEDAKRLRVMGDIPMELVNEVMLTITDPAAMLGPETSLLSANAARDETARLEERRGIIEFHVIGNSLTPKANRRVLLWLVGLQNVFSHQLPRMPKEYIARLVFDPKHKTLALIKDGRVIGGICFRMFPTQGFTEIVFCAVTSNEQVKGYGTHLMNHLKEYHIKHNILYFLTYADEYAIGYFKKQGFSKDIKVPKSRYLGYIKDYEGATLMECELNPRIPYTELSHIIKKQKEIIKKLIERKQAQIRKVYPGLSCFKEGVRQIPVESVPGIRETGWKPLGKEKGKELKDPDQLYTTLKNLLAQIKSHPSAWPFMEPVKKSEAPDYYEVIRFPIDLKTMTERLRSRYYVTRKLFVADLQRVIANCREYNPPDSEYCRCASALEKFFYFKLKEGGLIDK
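ThioGlo1-coupled HAT assay: 20nM GCN5L2, 70uM acetyl-CoA, 75uM H3(1-25) peptide, pH 7.5. Fluorescence read at 340/540nm at start and after 20 min at room temperature.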
VDR confirm: qHTS for Inhibitors of the vitamin D receptor (VDR): Hit Validation in Primary Screen | 840 compounds, 89% hits | Potency, µM, actives largely listed as inhibitors | VDR-coactivator inhibition assay, qHTS confirmation | AID 602199, 2012 | shares compounds with VDR inhibitor
VDR FP: qHTS for Inhibitors of the vitamin D receptor (VDR): Hit Validation using a Fluorescein Assay; shares compounds with VDR inhibitor; VDR-coactivator binding, fluorescein fluorescence polarization; Potency, µM (highest dose often 57.1 µM), for inactives: at the top dose activity change, negative = inhibition, usual class: inhibitors; 840 compounds, 48% hits
VDR bla: qHTS for Inhibitors of the vitamin D receptor (VDR): Hit Validation using a Beta-Lactamase Assay | shares compounds with VDR inhibitor | VDR beta-lactamase reporter cells, FRET ratio; cells co-treated with VDR agonist LG190178 | Potency, µM (series often up to 46.1 µM), inactives show at the top dose activity change, negative = inhibition, hits mostly inhibitors | 840 compounds, 23% hits | AID 602202, 2012; further: on the % scale 0 is the no-effect control and ±100 the full control effect
VDR cytotox: qHTS for Inhibitors of the vitamin D receptor (VDR): Hit Validation using a Cytotoxicity Assay | shares compounds with VDR inhibitor | cytotoxicity counter-screen, cell viability, qHTS | Potency, µM (top dose mostly 48.3 µM), inactives show top-dose activity change, negative = cytotoxicity, hits mostly cytotoxic | 840 compounds, 18% hits | AID 602204, 2012;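 further: plate controls were DMSO for no effect and high-concentration cycloheximide for full effect; nearly all actives have a fitted effect of over 75% in size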
An asterisk follows results filed as active; ? = inconclusive; . = no result given. This is a sample that favours compounds with a hit; in the whole collection about 18% have one here. The call rests on the fitted dose curve; in most records, active means well fitted curve in the direction sought with a large enough effect; inconclusive means small, poorly fitted or top-dose-only effect, or another doubt; inactive means no such curve, though single readings can be large; an effect the other way counts as inactive or inconclusive. Potency means the concentration at half of the fitted maximal effect.

SMILES	DT40 TDP1 CPT	VDR inhibitor	TDP1 block	PLK1 PBD inh	TDP1 cell noCPT	KAT2A inh	VDR confirm	VDR FP	VDR bla	VDR cytotox
Cc1ccc(S(=O)(=O)N2CCC(C(=O)N3CCc4ccccc43)CC2)cc1	?	-17.3%	3.4%	-3.5%	?	-26.7%	.	.	.	.
Cc1ccccc1OCCCN1C(=O)C(=O)c2cccc(C)c21	2.59µM*	31.6µM*	14.1%	?	1.84µM*	-16.3%	?	11.2µM*	1.6%	19.8%
O=C(NCCc1ccccn1)c1c(-c2ccsc2)sc2ccccc12	?	21.5%	-0.1%	-11.0%	?	-1.7%	.	.	.	.
O=C(Cn1nnc(-c2cccc(C(F)(F)F)c2)n1)NCc1ccc(F)cc1	-23.9%	15.1%	4.5%	.	-28.2%	2.4%	.	.	.	.
COc1cccc(CNC(=O)c2cccc(S(=O)(=O)N3CCN(Cc4ccccc4)CC3)c2)c1	-9.2%	5.8%	.	4.8%	-18.3%	.	.	.	.	.
O=C(Nc1nnc(-c2ccccc2)s1)C1CCCN(C(=O)c2ccoc2)C1 (stereo unspecified)	?	44.7µM*	.	.	-24.8%	.	15.8*	8.91µM*	?	-3.1%
O=S(=O)(Nc1cccc2ccccc12)c1ccccc1	-27.0%	3.7%	0.8%	2.9%	-19.4%	-1.0%	.	.	.	.
CCOC(=O)CC(=O)CSc1nc2ccccc2c(=O)n1-c1ccc(C(=O)N2CCOCC2)cc1	-10.0%	5.9%	5.2%	-2.2%	-8.2%	-4.3%	.	.	.	.
COc1ccccc1NS(=O)(=O)c1cc(N)ccc1N1CCOCC1	?	79.4µM*	3.7%	0.0%	?	-15.8%	21.2*	20µM*	25.3%	31.8%
COc1ccc(C(C)=O)cc1CSc1nc2ccccc2c(=O)n1-c1ccccc1	?	-6.1%	0.0%	-1.4%	?	-7.6%	.	.	.	.
CS(=O)(=O)c1ncc(Cl)c(C(=O)Nc2ccc(OC(F)F)cc2)n1	0.82µM*	10µM*	.	23.8µM*	1.16µM*	-4.2%	8.44*	8.91µM*	?	13µM*
CCOc1ccc(C(Nc2cccnc2)c2cc(Cl)c3cccnc3c2O)cc1 (stereo unspecified)	?	?	-2.4%	4.74µM*	14.6µM*	-20.5%	7.08*	?	-21.0%	?

Assay outcomes (PubChem BioAssay)
